For 34 compounds, Potency and viability (% of control) results are on record in PubChem BioAssay (NCATS).

Records with an inconclusive call do not appear. Entries that show only a call come without a potency. Activity calls are given as the source filed them. The call rests on the fitted dose curve; in most records, active means well fitted curve in the direction sought with a large enough effect; inconclusive means small, poorly fitted or top-dose-only effect, or another doubt; inactive means no such curve, though single readings can be large; an effect the other way counts as inactive or inconclusive.
Further: nearly all actives have a fitted effect of over 40% in size.
Potency means the concentration at half of the fitted maximal effect.

Cytochrome P450 3A7 (Homo sapiens), sequence (P24462 whole entry, looked up): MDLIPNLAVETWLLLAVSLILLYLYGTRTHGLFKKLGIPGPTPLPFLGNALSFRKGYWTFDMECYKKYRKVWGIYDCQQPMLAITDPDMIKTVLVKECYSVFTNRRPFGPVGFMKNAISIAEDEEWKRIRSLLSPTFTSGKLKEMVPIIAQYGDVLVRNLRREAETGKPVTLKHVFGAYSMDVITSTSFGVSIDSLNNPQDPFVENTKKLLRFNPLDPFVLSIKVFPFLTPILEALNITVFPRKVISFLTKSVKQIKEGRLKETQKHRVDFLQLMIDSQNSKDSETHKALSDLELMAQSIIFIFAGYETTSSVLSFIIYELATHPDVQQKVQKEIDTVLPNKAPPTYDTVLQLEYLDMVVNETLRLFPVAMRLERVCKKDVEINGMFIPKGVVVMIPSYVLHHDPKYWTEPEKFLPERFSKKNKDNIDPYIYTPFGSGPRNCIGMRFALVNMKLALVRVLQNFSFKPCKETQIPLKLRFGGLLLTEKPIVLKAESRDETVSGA

The first assay concerns the target Cytochrome P450 3A7 (Homo sapiens) (UniProt P24462). Description: Cytochrome P450 family 3 subfamily A member 7 (CYP3A7) small molecule antagonists: luciferase biochemical qHTS assay (AID 1963596). As to conditions: P450-Glo CYP3A7 enzyme luminescence, 1 h; series mostly up to 57.4 µM. An outline of the steps:
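Luminescence read-out (relative luminescence units) after 20 min with detection reagent, which stops the reaction. Enzyme, proluciferin substrate and compound preincubated 10 min, RT; NADPH regeneration system then started 1 h reaction. Ketoconazole as positive control.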
(In general: qHTS replaces the single test concentration by a dilution series.)
For `COP(=O)(OC)OC=C(Cl)Cl`, the Potency entry is “inactive”. With `CC1Sc2c(C(=O)O)c(=O)c3cc(F)c(N4CCNCC4)cc3n21` (centres undefined), the Potency result was “inactive”. Still for that read-out and setting: to `ClCc1cccc(Cl)c1` belongs “inactive”; to `NC(=O)c1cc([N+](=O)[O-])cc([N+](=O)[O-])c1`, 11 µM (active); to `CN1CC[C@]23c4c5ccc(O)c4O[C@H]2[C@@H](O)CC[C@H]3[C@H]1C5`, “inactive”. Consider `CN(C)C(=O)Oc1cc(OC(=O)N(C)C)cc(C(O)CNC(C)(C)C)c1` (centres undefined), for which the Potency entry is “inactive”.

On to `Fc1cc(Br)ccc1CBr`, for which the Potency result is “inactive”. On to `O=C1CN=C(c2ccccc2)c2cc([N+](=O)[O-])ccc2N1`, for which the Potency result is “inactive”.

Turning to `O=[N+]([O-])c1c(Cl)c(Cl)cc(Cl)c1Cl`, the Potency result is “inactive”. For `CC1=C(C(=O)O)N2C(=O)[C@@H](N)[C@H]2SC1`, the Potency entry is “inactive”. On the same count and under the same terms, to `COC1CC(=C(c2cccs2)c2cccs2)C[N+](C)(C)C1` (centres undefined) belongs “inactive”; to `NC1=NC(=O)C(c2ccccc2)O1` (centres undefined), “inactive”; to `C#C[C@]1(O)CC[C@H]2[C@@H]3CCC4=CC(=O)CCC4=C3C=C[C@@]21CC`, “inactive”. Still for that read-out and setting: the value for `O=S(=O)(c1ccc(Cl)cc1)c1ccc(Cl)cc1` was 2.02 µM (active). On the same count and under the same terms, to `CCN[C@@H](C)Cc1cccc(C(F)(F)F)c1` belongs “inactive”. Take `NC(=O)[C@@H](CC1CC1)[C@@H](CCC(F)(F)F)C(=O)N[C@H]1N=C(c2ccccc2)c2cccc(F)c2NC1=O`: the Potency entry is “inactive”.

In the case of `CC(C)(C)NCC(O)c1cc(Cl)c(N)c(Cl)c1` (centres undefined), the Potency entry was “inactive”. The same measure, in the same setting: to `O=c1n(Cl)c(=O)n(Cl)c(=O)n1Cl` belongs “inactive”.

System in another assay: not listed separately
The assay is described as follows: Viability qHTS for spleen associated tyrosine kinase inhibitor (SYKi) naive MV4-11 cells (AID 1963823). The conditions noted are these: MV4-11 AML viability, CellTiter-Glo luminescence, 72 h; series mostly up to 45 µM. An outline of the steps: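 Luminescence from CellTiter-Glo, developed 10 min at room temperature, gave viability of MV4-11 cells never exposed to SYK inhibitor. Cells (500/well) had been incubated with compounds for 72 hr under standard culture conditions.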
On to `COC1CC(O[C@H]2CC[C@]3(C=O)C4CC[C@]5(C)[C@@H](C6=CC(=O)OC6)CC[C@]5(O)[C@@H]4CC[C@]3(O)C2)OC(C)C1O[C@@H]1O[C@H](CO)[C@@H](O)[C@H](O)[C@H]1O` (some centres undefined), for which the Potency was 0.0862 µM (active). With `C[C@]12C/C(=C/O)C(=O)C[C@@H]1CC[C@@H]1[C@@H]2CC[C@@]2(C)[C@H]1CC[C@]2(C)O`, the Potency is 18.8 µM (active). The same measure, in the same setting: to `COC1=CC(=O)O[C@@H](CCc2ccccc2)C1` belongs “inactive”; to `CCC1NC(=O)C2C(Cl)C(Cl)CN2C(=O)C(C(C)O)NC(=O)CC(c2ccccc2)NC(=O)C(CO)NC1=O` (centres undefined), “inactive”. As for `CN(CC[C@H](N)CC(=O)N[C@H]1C=C[C@@H](n2ccc(N)nc2=O)O[C@@H]1C(=O)O)C(=N)N`, the viability (% of control) is 83.5% [at 9.25 µM] (inactive). For the compound `Clc1ccc([C@]23CNC[C@H]2C3)cc1Cl`, the Potency result is “inactive”. Same read-out and setting: the value for `C=C1C2(C)CC3C(C)(O)C4=CC(=O)OC(C)(C)C4=CCC3(C)C13C(=O)OC(C)C3(O)C2=O` (centres undefined) was “inactive”; that for `CC12Cc3cn[nH]c3C=C1CCC1C2CCC2(C)C1CCC2(C)O` (centres undefined) was 25.9 µM (active). Regarding `C=CC(C)(O)CC/C=C(\C)C(=O)O[C@H]1[C@H](O)[C@@H](CO)O[C@@H](OC(=O)[C@]23CCC(C)(C)CC2C2=CCC4[C@@]5(C)CC[C@H](O[C@@H]6O[C@H](CO[C@@H]7OC[C@H](O)[C@H](O)[C@H]7O[C@@H]7OC[C@@H](O)[C@H](O)[C@H]7O)[C@@H](O)[C@H](O)[C@H]6O)C(C)(C)C5CC[C@@]4(C)[C@]2(C)CC3)[C@@H]1OC1OC(C)C(O[C@@H]2OC[C@@H](O)[C@H](O[C@@H]3OC[C@@H](O)[C@H](O)[C@H]3O)[C@H]2O)C(O)C1O` (some centres undefined), the viability (% of control) is 65.2% [at 9.25 µM] (inactive). Consider `C[C@@H]1O[C@@H](OC2CCC3(C=O)C(CCC4C3CCC3(C)C(C5=CC(=O)OC5)C(O)CC43O)C2)[C@H](O)[C@H](O)[C@H]1O[C@@H]1O[C@H](CO)[C@@H](O)[C@H](O)[C@H]1O` (some centres undefined), for which the Potency was 2.17 µM (active). Take `COC1C(O)C(C)OC(OC2C(CO)O[C@@H](O[C@@H]3CC4CCC5C(CC[C@]6(C)[C@@H](C7=CC(=O)OC7)CC[C@]56O)[C@@]4(C)[C@H](O)C3)C(O)C2O)C1O` (some centres undefined): the Potency was 0.385 µM (active).

`COC(=O)[C@@]12C(=O)C(C)C(=O)[C@]1(C)C(C)=C[C@H]1[C@]3(C=O)CC[C@H](OC(C)=O)C(C)(C)[C@H]3CC[C@@]12C` (some centres undefined): the Potency result is “inactive”. The same measure, in the same setting: the value for `C=C(C)[C@@]12O[C@@H]1[C@@]1(C)C(=C[C@H]2O)CC[C@@H](O)[C@@H]1C` was “inactive”; that for `Fc1cc(F)c2c(c1)C1C=CCC1C(c1cccnc1)N2` (centres undefined) was 3.66 µM (active); that for `C[C@H]1O[C@@H](O[C@H]2CC[C@]3(C=O)C4CC[C@]5(C)[C@@H](C6=CC(=O)OC6)CC[C@]5(O)[C@@H]4CC[C@]3(O)C2)C[C@@H](O)[C@@H]1O` (some centres undefined) was 0.0563 µM (active). Take `C/C=C(/C)C1C=CC2CC(C)CC(C)C2C1/C(O)=C1\C(=O)NC(CC(C)(O)C(=O)O)C1=O` (centres undefined): the Potency result is “inactive”.
